Reference: PubChem BioAssay AID652020 (National Center for Advancing Translational Sciences (NCATS), 2013)
The list shows a part of the results. Records with an inconclusive call do not appear. The source made the active and inactive calls. Calls come from the whole dose curve; as a rule, active = well fitted curve in the direction sought with a large enough effect; inconclusive = small, poorly fitted or top-dose-only effect, or another doubt; inactive = no such curve, though single readings can be large or run the other way.

Biological target: Glutathione reductase, mitochondrial (Homo sapiens) (UniProt P00390)
Sequence (P00390 whole entry, looked up): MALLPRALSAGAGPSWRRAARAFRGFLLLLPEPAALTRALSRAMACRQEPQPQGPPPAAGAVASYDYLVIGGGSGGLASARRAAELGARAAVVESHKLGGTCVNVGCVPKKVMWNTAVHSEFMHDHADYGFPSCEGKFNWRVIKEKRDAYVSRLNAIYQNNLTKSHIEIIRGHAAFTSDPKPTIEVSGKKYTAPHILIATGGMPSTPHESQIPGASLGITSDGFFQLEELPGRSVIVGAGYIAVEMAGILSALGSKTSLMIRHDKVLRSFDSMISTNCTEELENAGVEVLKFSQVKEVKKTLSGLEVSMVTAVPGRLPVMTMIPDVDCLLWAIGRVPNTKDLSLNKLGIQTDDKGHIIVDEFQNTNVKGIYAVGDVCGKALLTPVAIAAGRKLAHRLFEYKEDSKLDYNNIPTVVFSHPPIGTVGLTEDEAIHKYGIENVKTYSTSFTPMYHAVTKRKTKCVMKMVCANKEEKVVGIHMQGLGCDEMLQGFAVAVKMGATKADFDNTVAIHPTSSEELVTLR
Assay: qHTS Assay for Inhibitors of Mammalian Selenoprotein Thioredoxin Reductase 1 (TrxR1): Counterassay in Glutathione Reductase (GR)
Details: purified GR, DTNB reduction absorbance 405 nm kinetic; series mostly up to 57.1 µM; activity change, negative = inhibition: at the top concentration
From the text: The selenoprotein thioredoxin reductase (TrxR; EC 1.8.1.9) is a FAD containing homodimeric pyridine nucleotide-disulfide oxidoreductase with many cellular roles. Together with NADPH and its prime substrate thioredoxin (Trx), the enzyme forms the core of the Trx system. The mammalian Trx system exerts a wide spectrum of functions including redox regulation, antioxidant defense, regulation of transcription factors as well as support of cell growth and replication. Many of these functions involve the reduction of Trx, which may subsequently reduce a number of different substrates including ribonucleotide reductase, peroxiredoxins or NFkB. Mammalian TrxR itself also has a broad substrate specificity, reducing both protein and non-protein substrates, including low molecular weight compounds such as dehydroascorbate, lipoic acid, ubiquinone, and juglone. In addition, several drugs in clinical use for anticancer treatment are indeed known to target TrxR1. This assay is counterassay using a yeast glutathione reductase (GR) assay. The desired outcome is inactivity in this assay. NIH Molecular Libraries Probe Production Network [MLPCN] NIH Chemical Genomics Center [NCGC] MLPCN Grant: MH090846 Assay Provider: Elias Arner, Karolinska Institute
Three microliters of reagents (100 microM NADPH and 60 nM hGR or 100 microM NADPH as no-enzyme control) was dispensed into 1,536-well black clear-bottomed plates (Buffer: 0.1 M potassium phosphate, pH 7.4/10 mM EDTA, 0.01 % Tween-20). Compounds (23nl) was transferred via Kalypsys pin tool equipped with 1536-pin array. The plates were incubated for 15 min at room temperature, and 1microl aliquot of 500 microM NADPH was added, immediately followed by a 1 microl aliquot of 15 mM DTNB (3 mM final concentration) to start the reaction. The plate was transferred to a ViewLux high-throughput CCD imager (Perkin-Elmer, Wellesley, MA) where kinetic measurements (one read per 5 min for 6 reads, total time 25 min) of the TNB absorbance was acquired using a 405 excitation filter.

| Structure (SMILES) | activity change, negative = inhibition |
| --- | --- |
| Cc1ccccc1-c1nc(CS(=O)(=O)CC(=O)N2CCc3ccccc3C2)c(C)o1 | -11% (inactive) |
| CC1CCN(C(=O)c2ccc(S(=O)(=O)Cc3cc(F)ccc3F)c([N+](=O)[O-])c2)CC1 | -12.9% (inactive) |
| O=C(/C=C/c1ccco1)Nc1cccc(-c2nc3ccccc3[nH]2)c1 | -21.6% (inactive) |
